In PubChem BioAssay AID1159580 (chemical genetic matrix, 2015):
“And” between values parts separate entries of the source, which are not always exact repeats. Equal values may be shown once. Hit rate of the full screen: of about 5,500 compounds, about 2,000 (36%) were called active. About 18% were inconclusive and are not listed. Cut-off read from the data, not from the text of the source: active = normalized growth mostly below about 0.91 (no sharp cut-off); inconclusive = no clear call, values can overlap the other calls; inactive = mostly above about 0.92. The list shows a part of the results.

Assay: chemical genetic growth profiling, strain panel (AID 1159580);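 note: tested at 20 µM; growth read once vehicle control cultures reached saturation at 30 °C; 1 = growth at the plate median or of vehicle wells; lower values mean less growth of the strain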
Conditions: S. cerevisiae deletion strains, growth OD

Measured: normalized growth

Cc1cc(O)cc(C)c1Cl
active: locus YAL026C, strain drs2, hits give low values 0.831 | locus YBL061C, strain skt5, hits give low values 0.914 | locus YBR009C, strain hhf1, hits give low values 0.873 | locus YBR023C, strain chs3, hits give low values 0.899 | locus YBR279W, strain paf1, hits give low values 0.899 | locus YCL011C, strain gbp2, hits give low values 0.906 | locus YCL016C, strain dcc1, hits give low values 0.892 | locus YCL061C, strain MRC1, hits give low values 0.916 | locus YCR088W, strain abp1, hits give low values 0.891 | locus YDR137W, strain rgp1, hits give low values 0.41 | locus YDR159W, strain sac3, hits give low values 0.588 | locus YDR195W, strain ref2 1.35 [resistant] | locus YDR335W, strain msn5, hits give low values 0.898 | locus YDR392W, strain spt3, hits give low values 0.653 | locus YEL061C, strain CIN8 (second series), hits give low values 0.898 | locus YER015W, strain faa2, hits give low values 0.839 | locus YER016W, strain bim1, hits give low values 0.874 | locus YER111C, strain swi4, hits give low values 0.905 | locus YER155C, strain BEM2 (second series), hits give low values 0.603 | locus YGL078C, strain dbp3, hits give low values 0.919 | locus YGL253W, strain hxk2, hits give low values 0.895 | locus YHR027C, strain rpn1, hits give low values 0.838 | locus YHR142W, strain chs7, hits give low values 0.77 | locus YJL164C, strain tpk1, hits give low values 0.887 | locus YJL166W, strain qcr8, hits give low values 0.849
inactive: locus YAL021C, strain ccr4, hits give low values 0.918 | locus YAL030W, strain snc1, hits give low values 0.961 | locus YBR021W, strain FUR4, hits give low values 1.04 | locus YBR171W, strain sec66, hits give low values 0.912 | locus YBR229C, strain ROT2, hits give low values 0.993 | locus YBR231C, strain swc5, hits give low values 0.945 | locus YCL029C, strain bik1, hits give low values 0.981 | locus YCL069W, strain vba3, hits give low values 0.929 | locus YDL005C, strain med2, hits give low values 1.02 | locus YDL035C, strain GPR1, hits give low values 0.942 | locus YDL040C, strain nat1, hits give low values 0.968 | locus YDL074C, strain BRE1, hits give low values 0.968 | locus YDL101C, strain DUN1, hits give low values 1.01 | locus YDL185W, strain tfp1, hits give low values 0.988 | locus YDL192W, strain arf1, hits give low values 1.02 | locus YDR001C, strain nth1, hits give low values 0.951 | locus YDR069C, strain doa4, hits give low values 0.992 | locus YDR101C, strain arx1, hits give low values 0.928 | locus YDR150W, strain NUM1, hits give low values 0.998 | locus YDR162C, strain NBP2, hits give low values 0.957 | locus YDR297W, strain sur2, hits give low values 0.968 | locus YDR318W, strain mcm21, hits give low values 0.981 | locus YDR334W, strain swr1, hits give low values 0.957 | locus YDR388W, hits give low values 1 | locus YDR502C, strain sam2, hits give low values 0.949 | locus YEL003W, strain gim4, hits give low values 0.965 | locus YEL037C, strain rad23, hits give low values 0.953 | locus YEL061C, strain CIN8, hits give low values 0.988 | locus YER110C, hits give low values 1 | locus YER155C, strain BEM2, hits give low values 0.992 | locus YER167W, strain BCK2, hits give low values 0.975 | locus YFR010W, strain ubp6, hits give low values 0.93 | locus YGL086W, strain mad1, hits give low values 0.945 | locus YGL167C, strain pmr1, hits give low values 0.999 | locus YGL173C, strain kem1, hits give low values 0.927 | locus YGL227W, strain vid30, hits give low values 0.949 | locus YGL240W, strain doc1, hits give low values 0.978 | locus YGL248W, strain PDE1, hits give low values 0.999 | locus YGR078C, strain PAC10, hits give low values 0.974 | locus YGR135W, strain pre9, hits give low values 0.994 | locus YGR252W, strain gcn5, hits give low values 0.979 | locus YHR013C, strain ard1, hits give low values 0.97 | locus YHR030C, strain SLT2, hits give low values 0.995 and 0.921 | locus YHR079C, strain IRE1 (second series), hits give low values 0.996 | locus YHR079C, strain IRE1, hits give low values 0.929 | locus YHR094C, strain hxt1, hits give low values 1 | locus YHR129C, strain ARP1, hits give low values 0.998 | locus YHR200W, strain rpn10, hits give low values 0.984 | locus YIL066C, strain RNR3, hits give low values 0.981 | locus YIL073C, strain SPO22, hits give low values 1.04 | locus YIL125W, strain kgd1, hits give low values 0.993 | locus YIR030C, strain dcg1, hits give low values 0.998 | locus YJL092W, strain hpr5, hits give low values 0.923 | locus YJL095W, strain BCK1 (second series), hits give low values 0.951 | locus YJL095W, strain BCK1, hits give low values 0.986 and 0.94 | locus YJL115W, strain asf1, hits give low values 0.997 | locus YJL129C, strain trk1, hits give low values 0.899 | locus YJL134W, strain LCB3, hits give low values 0.998 | locus YJL154C, strain vps35, hits give low values 0.96 | locus YJL168C, strain set2, hits give low values 1 | locus YJL187C, strain SWE1 (second series), hits give low values 1 | locus YJR043C, strain POL32, hits give low values 0.96 | locus YJR066W, strain TOR1, hits give low values 0.955
